# FadD28 binding: inhibitors of Mycobacterium tuberculosis FadD28 bisubstrate binding; FadD28 bisubstrate probe binding, fluorescence polarization; inhibition, % at 12.5 µM; 360,000 tested, 0.22% active; in the data active = inhibition above about 8.5%, passing the limit was not always enough
# BioA inh: blocks M. tuberculosis BioA enzyme activity; purified M. tuberculosis BioA enzyme, plate reader; inhibition, % at 9.99 µM; 360,000 tested, 0.096% active; in the data active = inhibition above about 40%
# TcdB inh: inhibitors of Clostridioides difficile toxin B glycohydrolase | P18177 | inhibition, % at 9.99 µM | TcdB glycohydrolase enzymatic assay, plate reader | 350,000 tested, 0.24% active | AID 652162; in the data active = inhibition above about 10%
# PrP UTR inh: suppresses PrP 5' UTR mRNA reporter expression; cell-based PrP 5' UTR mRNA reporter, plate reader; inhibition, % (no concentration beside the values); 340,000 tested, 0.35% active; AID 488862; in the data active = inhibition above about 52%; note: 0 = median of the neutral control wells
# Mtb hypoxia rep: Mtb hypoxia fluorescent reporter inhibition. M. tuberculosis hypoxia-regulated fluorescent reporter, fluorescence. fluorescence inhibition, % (concentration not given with the values). 300,000 tested, 0.1% active; in the data active = fluorescence inhibition mostly above about 23%, no sharp cut-off; inactive = mostly below about 17%
# PriA SSB inh: inhibitors of Klebsiella pneumoniae PriA binding to SSB C-terminal tail | AlphaScreen SSBct-PriA binding, biotinylated peptide | inhibition, % at 33 µM | 430,000 tested, 0.6% active; in the data active = inhibition mostly above about 37%, no sharp cut-off; inactive = mostly below about 20%;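 note: plate controls were negative control peptide for no effect and reference peptide for full effect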
# An asterisk follows results filed as active; . = no result given; ! = a repeat was not active. Rows were chosen to be rich in hits. Some 1% of all compounds tested hit in one or more screens of this group.
SMILES,FadD28 binding,BioA inh,TcdB inh,PrP UTR inh,Mtb hypoxia rep,PriA SSB inh
CNC[C@@H]1Oc2c(NC(=O)C3CCOCC3)cccc2C(=O)N([C@H](C)CO)C[C@@H]1C,.,-1,1,.,.,.
O=C(Nc1ccc(NC(=O)c2cc([N+](=O)[O-])ccc2N2CCOCC2)cc1)c1cccs1,12*,-2,1,-16,-8,6
CN(C)C(=O)C[C@H]1C[C@H]2c3cc(NS(=O)(=O)c4ccc(F)cc4)ccc3O[C@H]2[C@H](CO)O1,.,-1,.,.,.,.
O=C1NC(=S)SC1=Cc1ccc(Cl)cc1,-1,2,3,-18,-3,0
COc1ccc(NC(C)C(=O)NN=Cc2ccc([N+](=O)[O-])s2)cc1 (stereo unspecified),.,.,.,.,43*,26
O=[N+]([O-])c1cc(C(F)(F)F)ccc1NC1CCN(Cc2ccccc2)CC1,0,7,0,-1,3,33
Cc1cccc(NC(=S)NN=Cc2ccc([N+](=O)[O-])s2)c1,.,.,.,.,.,39*
COc1ccc([N+](=O)[O-])cc1NC(=S)NC(C)=O,-2,.,16*,-2,7,-2
Cc1ccc(CCC(=O)Nc2ccc(Cl)c([N+](=O)[O-])c2)o1,.,.,.,.,.,48*
CC(NC(=O)COC(=O)c1ccc(N2CCCC2=O)cc1)c1ccc(F)cc1 (stereo unspecified),-4,-1,3,-15,33*,-9
CC(=O)Nc1ccc(S(=O)(=O)NCCn2ccnc2-c2ccccn2)c(C)c1,.,.,.,.,.,9
Cc1ccccc1S(=O)(=O)N1CC[C@H]2[C@H](CO)Nc3ccc(-c4ccccc4)cc3[C@H]21,.,-5,0,.,.,.
O=C(c1cccc(F)c1)N(CCCn1ccnc1)c1nc2ccc(Cl)cc2s1,.,.,.,.,.,52*
O=C(Cc1cc(=O)[nH]c(SCc2cccc(Cl)c2)n1)NCCC1=CCCCC1,.,.,.,.,.,40*
N=C(N)Sc1cn(Cc2cccc(F)c2)c2ccccc12,.,.,.,.,.,45*
O=c1c2ccccc2oc2ccc(NCCCN3CCOCC3)cc12,-3,12,13*,-32,6,-10
CCCNC(=O)C1(C)CCCN(C(=O)c2ccccc2OC(F)(F)F)C1 (stereo unspecified),0,0,12*,.,.,.
COc1ccc(N=C2NC(=O)/C(=C/c3ccc(O)c(OC)c3)S2)cc1,12*,.,1,-19,11,-9
CC(=O)N1CCc2ccc(NS(=O)(=O)c3ccccc3Cl)cc21,.,.,.,.,.,-15
O=C1CS/C(=N\N=C2\NC(=O)C(CC(=O)c3ccc(F)cc3)S2)N1 (stereo unspecified),.,.,.,.,.,46*
O=C1CCC(C(=O)NCCn2cnc3ccsc3c2=O)=NN1,.,.,.,.,.,-13
Oc1ccc(C=NNc2ccnc3cc(Cl)ccc23)cc1O,.,.,.,.,15,47*
O=C(NCc1ccc(F)cc1)c1ccc(N2CCc3ccccc32)c([N+](=O)[O-])c1,-2,.,3,-6,8,74*
COC(=O)[C@@H]1C[C@@H]2CC[C@@H](O)C[C@@H]2N1Cc1ccc(C(F)(F)F)cc1,-2,-1,1,-12,.,-1
N#Cc1cnc(-c2ccccn2)nc1N,.,.,.,.,.,83*
SMILES,FadD28 binding,BioA inh,TcdB inh,PrP UTR inh,Mtb hypoxia rep,PriA SSB inh
O=S(=O)(c1ccccc1)N1CCN(c2nc(-c3cccnc3)nc3ccccc23)CC1,-2,-2,0,-2,10,-7
COc1ccc2nc(N(CCN(C)C)C(=O)c3ccc4c(c3)OCCO4)sc2c1,-2,0,2,-13,6,-14
CCSC(=O)CCCCCCCCCCCO,18*,3,.,-1,.,-31
O=C(Nc1ccccc1)/C(=C\c1ccncc1)NC(=O)c1ccccc1,1,0,.,-12,9,-12
COc1ccccc1-c1nc(C#N)c(N2CC(C)CC(C)C2)o1 (stereo unspecified),-1,1,-4,-21,11,-2
Cc1cc(C)cc(OCC(=O)N2N=C(c3cccnc3)CC2(O)C(F)(F)F)c1 (stereo unspecified),-4,1,.,-4,2,-4
c1ccc(CN2CCN(C3=Nc4cccc5cccc3c45)CC2)cc1,-1,-1,.,-37,4,15
Nc1ccc(N2CCCCC2)cc1N1CCCCC1,-4,.,.,-2,.,63*
Cn1cccc1-c1cc(C(=O)N/N=C/c2ccc(F)cc2)[nH]n1,-3,6,2,-10,.,.
Cc1nc(SCc2ccccc2F)c2oc3ccccc3c2n1,-1,0,-1,-15,40*,-3
Cc1ccc(-c2csc(NC(=O)/C=C/c3ccco3)c2C(=O)O)cc1,2,5,15*,0,-7,2
O=C(Oc1ccc(Cl)c2cccnc12)c1ccco1,-1,0,.,1,13,52*
O=C(NNC1=NS(=O)(=O)c2ccccc21)c1ccccc1Cl,1,-4,2,8,13,-6
CC1CCCN(c2oc(-c3cccc4ccccc34)nc2C#N)C1 (stereo unspecified),-2,0,.,-36,5,-11
O=C(COc1ccccc1)Nc1ccc(S(=O)(=O)Nc2ncccn2)cc1,-4,.,17*,-24,11,-15
CCOC(=O)c1[nH]c2ccccc2c1NC(=O)c1ccc2c(c1)OCO2,-1,0,0,9,2,97*
CC(C)Cc1cc(C(=O)NCc2ccco2)no1,-2,0,1,-46,.,96*
Cn1c(=O)c(Oc2cc(Cl)cc(Cl)c2)nc2ccccc21,-2,.,.,-26,2,-10
O=C(c1noc2c1CCCC2)N1CCOCC1,-1,-3,1,-8,10,-2
COCCNc1nc(NCc2ccccc2)c2cnn(C)c2n1,-4,1,2,-5,13,-6
CC1=CC(C)(C)Nc2ccccc21,-1,-1,1,0,7,53*!
CCOc1ccc(C=NN(C)c2ccccc2)cc1OC,.,.,.,.,9,39*
O=C(Oc1ccc(/C=N/O)cc1)c1ccccc1Cl,-4,.,2,-47,.,.
NC(=O)NC(=O)CC1S/C(=N/N=C2\CSC(=O)N2)NC1=O (stereo unspecified),0,.,-2,-6,.,.
NS(=O)(=O)c1ccc(CCNC(=O)Cc2csc(Nc3ccc(Cl)cn3)n2)cc1,.,.,.,.,.,0
CO[C@@H]1CN(C)C(=O)c2ccc(NC(C)=O)cc2OC[C@@H](C)N(Cc2cc(F)ccc2F)C[C@@H]1C,.,3,0,.,.,.
Cc1ccccc1N1CCN(Cc2ccc(O)c3ncccc23)CC1,.,.,.,.,.,87*
CN(C)CCCN(C(=O)c1ccc(S(=O)(=O)N(C)Cc2ccccc2)cc1)c1nc2c(F)cccc2s1,0,-3,1,-10,0,39*!
O=C(Cc1c[nH]c2ccccc12)Nc1ccc(Nc2ccncc2)cc1,.,.,1,.,.,.
